{"source": "PubChem BioAssay", "note": "Unmarked numbers belong to inactive results.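 How the source made its calls: active means compound raises insulin release from rat beta cells at 5 mM glucose, no numeric limit stated; inactive means the rest.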"}
{"assay": "stimulators of insulin release from INS-1E, primary screen, cell-based, 5 mM glucose, NPC library (AID 1117329); further: reference of the scale not given here", "conditions": "rat INS-1E insulin secretion, at 10 µM, stronger effect = higher value", "units": {"insulin secretion stimulation": "%"}}
{"compound": "O=C1NCCN1CCN1CCC(c2cn(-c3ccc(F)cc3)c3ccc(Cl)cc23)CC1", "insulin secretion stimulation": 5.2}
{"compound": "CC(CN(C)C)C(C)(O)Cc1ccc(Cl)cc1", "note": "(stereo not drawn)", "insulin secretion stimulation": 7.5}
{"compound": "O=c1[nH]c(=O)n([C@H]2CCCO2)cc1F", "insulin secretion stimulation": -1.4}
{"compound": "O=C(CCCl)NCCc1ccccc1", "insulin secretion stimulation": 1.5}
{"compound": "COc1cc(O)c(C(=O)c2ccccc2)cc1S(=O)(=O)O", "insulin secretion stimulation": -1.1}
{"compound": "CCNC(=O)/C=C/c1cccc(Br)c1", "insulin secretion stimulation": -2.3}
{"compound": "Nc1c[n+](N2CCOCC2)no1", "insulin secretion stimulation": -1.7}
{"compound": "O=C(OCCOCCO)c1ccccc1Nc1cccc(C(F)(F)F)c1", "insulin secretion stimulation": 0.3}
{"compound": "CCOC(=O)[C@@](C)(N)Cc1ccc(O)c(O)c1", "insulin secretion stimulation": 2.8}
{"compound": "CCCCC(O)c1ccccc1", "note": "(stereo not drawn)", "insulin secretion stimulation": -0.1}
{"compound": "Cn1c(=O)c2c(ncn2CC(=O)O)n(C)c1=O", "insulin secretion stimulation": 0.95}
{"compound": "O=P(O)(O)C(Cl)(Cl)P(=O)(O)O", "insulin secretion stimulation": 5.1}
{"compound": "CO/N=C(\\C(=O)N[C@@H]1C(=O)N2C(C(=O)O)=C(CSc3nc(=O)c(O)nn3C)CS[C@H]12)c1csc(N)n1", "insulin secretion stimulation": 0}
{"compound": "NC(=O)C(c1ccccc1)(c1ccccc1)[C@@H]1CCN(CCc2ccc3c(c2)CCO3)C1", "insulin secretion stimulation": 16}
{"compound": "NCCNCCNCCNCCN", "insulin secretion stimulation": 4.1}
{"compound": "C#C[C@]1(O)CC[C@H]2[C@@H]3CCc4cc(OC5CCCC5)ccc4[C@H]3CC[C@@]21C", "insulin secretion stimulation": 0.3}
{"compound": "O=C(NCCCN1CCOCC1)c1ccc(Cl)cc1", "insulin secretion stimulation": 1.5}
{"compound": "CC[C@H](C)[C@H](N)C(=O)O", "insulin secretion stimulation": -0.7}
